# In all, about 81,000 sequences were measured (“one-hybrid fitness for binding NBS DNA”: median about -0.1, highest 2% from about 0.36 on). The sample as a whole holds a higher share of the highest values than the screen did.
# B1: Caulobacter ParB omega fusion; a variant is named by its letters at X, in order, B8GW30 (parent)
# chain: MESVVVGEPGMSEGRRGLGRGLSALLGEVDAAPAQAPGEQLGGSREAPIEILQRNPDQPRRTFREEDLEDLSNSIREKGVLQPILVRPSPDTAGEYQIVAGERAWRAAQRAGLKTVPIMVRELDDLAVLEIGIIENVQRADLNVLEEALSYKVLMEKFERTQENIAQTIGKSXSHVANXMRLLXLPDEVQSYLVSGELTAXHARAIAAAADPVALAKQIIEGGLSVRETEALARKAPNLSAGKSKGGRPPRVKDTDTQALESDLSSVLGLDVSIDHRGSTGTLTITYATLEQLDDLCNRLTRGI
# Variants of: B1
# Assay: one-hybrid fitness for binding NBS DNA (the Noc-binding site; scaled: cognate 1, non-cognate 0); higher = stronger binding
# Conditions: with NBS DNA site
# How it was run: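 Selection: bacterial one-hybrid in E. coli USO, HIS3 reporter with the site 19 bp from the promoter, 48 hours at 37°C on M9-minus-histidine plus 0.1 mM IPTG and 5 mM 3-AT. Libraries were Caulobacter ParB with four randomised specificity codons, sequenced on Illumina before and after selection. Fitness is the rescaled log change in variant-to-wild-type read ratio, anchored to the cognate and non-cognate sites.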
row,Variant,one-hybrid fitness for binding NBS DNA
1,HINT,≤ 0.2
2,HQTT,≤ 0.2
3,ITQC,≤ 0.2
4,IHSS,≤ 0.2
5,SNIS,≤ 0.2
6,KRCM,≤ 0.2
7,FKNS,≤ 0.2
8,RTRP,≤ 0.2
9,RTYH,≤ 0.2
10,RTRS,0.651
11,RTDH,≤ 0.2
12,RTRH,0.536
13,RTRN,0.277
14,RTYS,0.491
15,RTWS,0.349
16,RTIS,0.34
17,IPNR,≤ 0.2
18,PSAG,≤ 0.2
19,DNSY,≤ 0.2
20,AIGW,≤ 0.2
21,RVNT,0.576
22,RVDR,0.213
23,RVND,≤ 0.2
24,RVDT,≤ 0.2
25,RVNR,0.55

row,Variant,one-hybrid fitness for binding NBS DNA
1,RVNP,≤ 0.2
2,RVDS,≤ 0.2
3,RVNS,0.521
4,RVNN,≤ 0.2
5,WHSS,≤ 0.2
6,TLQF,≤ 0.2
7,SSCT,≤ 0.2
8,WSSA,≤ 0.2
9,LTMS,≤ 0.2
10,PEYD,≤ 0.2
11,YDIF,≤ 0.2
12,YRPY,≤ 0.2
13,RKPC,≤ 0.2
14,RCKC,0.37
15,RPKC,≤ 0.2
16,RSYC,≤ 0.2
17,RMYC,≤ 0.2
18,RMKC,0.4
19,RLKC,0.335
20,RKKC,0.391
21,RMVC,≤ 0.2
22,RKVC,≤ 0.2
23,RSVC,≤ 0.2
24,RSKC,0.382
25,CIWR,≤ 0.2

row,Variant,one-hybrid fitness for binding NBS DNA
1,TVCY,≤ 0.2
2,CPRV,≤ 0.2
3,GSGL,≤ 0.2
4,NLCF,≤ 0.2
5,RRSS,0.643
6,RRSH,0.439
7,RCSH,0.203
8,RRSD,≤ 0.2
9,RRSN,0.356
10,RRSP,≤ 0.2
11,APVD,≤ 0.2
12,VPVL,≤ 0.2
13,EKCM,≤ 0.2
14,GETM,≤ 0.2
15,NDTS,≤ 0.2
16,HEHG,≤ 0.2
17,WING,≤ 0.2
18,QTWK,≤ 0.2
19,QSWR,0.365
20,QIWR,0.304
21,QTWR,0.529
22,QMWD,≤ 0.2
23,QMWR,0.403
24,QRWR,0.796
25,QMWS,0.261

row,Variant,one-hybrid fitness for binding NBS DNA
1,QLWR,0.319
2,QRWD,≤ 0.2
3,QTWC,≤ 0.2
4,RLIM,≤ 0.2
5,HKDT,≤ 0.2
6,CTPT,≤ 0.2
7,QQGL,≤ 0.2
8,TSVS,≤ 0.2
9,LDTG,≤ 0.2
10,DILR,≤ 0.2
11,RKCV,≤ 0.2
12,QAWY,≤ 0.2
13,QAWR,0.348
14,QKWS,0.33
15,QKWY,≤ 0.2
16,QKWR,0.462
17,QKWD,0.405
18,QPWR,≤ 0.2
19,QCWR,0.49
20,QKWF,≤ 0.2
21,QKWM,≤ 0.2
22,RLLS,0.266

# — a collection of fitness landscapes (doi:10.1016/j.celrep.2020.107928)
